Compounds without any hit were thinned out: in the full panel of roughly 83,000, 20% have a hit.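 Each cell line was grown in a 96-well plate and treated with one concentration of compound for 48 hours. Values below 10 were considered active.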 Unmarked numbers belong to inactive results. Activity calls are given as the source filed them.
Columns and labels:
Assay in all cases: NCI-60 one-dose screen, 48 h (100 = growth as untreated, 0 = no growth, -100 = all killed)
Settings in all cases: 10 µM
[1] = test system: SR leukemia
[2] = test system: RPMI-8226 leukemia
[3] = test system: OVCAR-8 ovarian
[4] = test system: OVCAR-5 ovarian
[5] = test system: OVCAR-4 ovarian
[6] = test system: SK-OV-3 ovarian
[7] = test system: IGROV1 ovarian
[8] = test system: OVCAR-3 ovarian
[9] = test system: HS 578T breast
[10] = test system: NCI/ADR-RES ovarian

SMILES: Cc1cc(Cl)ccc1Nc1nc(C(F)(F)F)ccc1C(=O)N/N=C/c1c(Cl)cccc1Cl
- growth [1]: -26.6% (active)
- growth [2]: -15.1% (active)
- growth [3]: 9.98% (active)
- growth [4]: 24.8%
- growth [5]: 7.14% (active)
- growth [6]: -12.9% (active)
- growth [7]: 4.15% (active)
- growth [8]: -2.74% (active)
- growth [9]: -22.1% (active)
- growth [10]: 11.9%

SMILES: O=C(NCCNC(=O)c1ccc(F)cc1)Nc1ccc(-n2cc(-c3ccncc3)c(-c3ccc(Cl)c(O)c3)n2)cc1
- growth [1]: -0.62% (active)
- growth [2]: -35.6% (active)
- growth [3]: 4.62% (active)
- growth [4]: 27.8%
- growth [5]: 37.1%
- growth [6]: -8.18% (active)
- growth [7]: 20.4%
- growth [8]: 3.59% (active)
- growth [9]: 16.6%
- growth [10]: 77.4%

SMILES: CCc1c2c(nc3ccc(OC(=O)N4CCC(N5CCCCC5)CC4)cc13)-c1cc3c(c(=O)n1C2)COC(=O)[C@]3(O)CC
- growth [1]: 1.34% (active)
- growth [2]: 60.8%
- growth [3]: 28.1%
- growth [4]: 70.4%
- growth [5]: 62.4%
- growth [6]: 25.9%
- growth [7]: 49.9%
- growth [8]: 33%
- growth [9]: 102%
- growth [10]: 24.5%

SMILES: C(=N\Nc1ncnc2sc3c(c12)CCNC3)/c1cccc2ccccc12
- growth [1]: 22%
- growth [2]: -30.1% (active)
- growth [3]: 58.2%
- growth [4]: 89.8%
- growth [5]: 42.7%
- growth [6]: 103%
- growth [7]: 89.9%
- growth [8]: 113%
- growth [9]: 96.8%
- growth [10]: 75.4%

SMILES: Cc1c(Cl)cccc1NC(=O)CCCl
- growth [1]: 84.1%
- growth [2]: 90.6%
- growth [3]: 94.2%
- growth [4]: 106%
- growth [5]: 111%
- growth [6]: 104%
- growth [7]: 104%
- growth [8]: 102%
- growth [9]: 104%
- growth [10]: 105%

SMILES: CN(C)CCCOc1ccc(OCCCN(C)C)c2c1C(=O)c1ccccc1C2=O
- growth [1]: 2.73% (active)
- growth [2]: -20.6% (active)
- growth [3]: 7.14% (active)
- growth [4]: 8.93% (active)
- growth [5]: 2.16% (active)
- growth [6]: 13.8%
- growth [7]: 3.65% (active)
- growth [8]: 3.4% (active)
- growth [9]: 23%
- growth [10]: 96.1%

SMILES: CCC(CC)n1c(C)cc(=O)n1C(CC)CC
- growth [1]: 118%
- growth [2]: 106%
- growth [3]: 104%
- growth [4]: 99.4%
- growth [5]: 107%
- growth [6]: 104%
- growth [7]: 140%
- growth [8]: 113%
- growth [9]: 110%
- growth [10]: 107%

SMILES: COc1ccc(/C(C#N)=C/c2cccc(OC)c2OC)cc1
- growth [1]: 41.2%
- growth [2]: 91.1%
- growth [3]: 96%
- growth [4]: 97.7%
- growth [5]: 98.8%
- growth [6]: 96.2%
- growth [7]: 80.6%
- growth [8]: 94.2%
- growth [9]: 91.6%
- growth [10]: 53.3%

SMILES: CS(=O)(=O)c1nccc(-c2c(-c3cccc(OCc4ccc(F)cc4)c3)nc3sccn23)n1
- growth [1]: 38.6%
- growth [2]: 71.7%
- growth [3]: 86.3%
- growth [4]: 102%
- growth [5]: 65.1%
- growth [6]: 60.7%
- growth [7]: 49.7%
- growth [8]: 88.3%
- growth [9]: 73.4%
- growth [10]: 89.4%

SMILES: COc1cc(/C=C/c2cc(/C=C/c3ccc(O)c(OC)c3)n(C(=O)Nc3ccccc3Cl)n2)ccc1O
- growth [1]: -17.7% (active)
- growth [2]: -22.3% (active)
- growth [3]: 1.5% (active)
- growth [4]: 13.2%
- growth [5]: 6.59% (active)
- growth [6]: -33.3% (active)
- growth [7]: -6.58% (active)
- growth [8]: -26.8% (active)
- growth [9]: -4.71% (active)
- growth [10]: 20.8%

SMILES: N#Cc1c(N)nc(-c2cc(F)cc(C(F)(F)F)c2)nc1-c1ccccc1F
- growth [1]: 23.6%
- growth [2]: 70.9%
- growth [3]: 35.8%
- growth [4]: 61.1%
- growth [5]: 5.1% (active)
- growth [6]: 46.6%
- growth [7]: 38.6%
- growth [8]: 37.5%
- growth [9]: 18.4%
- growth [10]: 49.3%

SMILES: C[C@]12CC[C@@H]3c4ccc(O)cc4CC[C@H]3[C@@H]1CC[C@@H]2NS(=O)(=O)c1ccc(C(F)(F)F)cc1
- growth [1]: 18.9%
- growth [2]: 34.8%
- growth [3]: 57%
- growth [4]: 90.5%
- growth [5]: 49.1%
- growth [6]: 86.6%
- growth [7]: 30.5%
- growth [8]: 35.4%
- growth [9]: 72.7%
- growth [10]: 53%

SMILES: CN1CCN(C2=Nc3ccccc3Oc3ccc(Cl)cc32)CC1
- growth [1]: 76.9%
- growth [2]: 99.5%
- growth [3]: 107%
- growth [4]: 96.1%
- growth [5]: 84.3%
- growth [6]: 117%
- growth [7]: 97.2%
- growth [8]: 104%
- growth [9]: 104%
- growth [10]: 98%

SMILES: COc1ccc(NC(=O)C2CC3C=CC2C3)c([N+](=O)[O-])c1 (stereo not given)
- growth [1]: 85.4%
- growth [2]: 104%
- growth [3]: 101%
- growth [4]: 96.5%
- growth [5]: 92.7%
- growth [6]: 102%
- growth [7]: 108%
- growth [8]: 99.4%
- growth [9]: 95.4%
- growth [10]: 97.6%

SMILES: COc1cc2cc(Oc3ccc(NC(=O)Nc4ccc(Cl)c(Cl)c4)cc3)c(C)nc2cc1OC
- growth [1]: 18%
- growth [2]: 4.2% (active)
- growth [3]: 15%
- growth [4]: 53%
- growth [5]: 31.9%
- growth [6]: 28.6%
- growth [7]: 18.6%
- growth [8]: -10% (active)
- growth [9]: 45.1%
- growth [10]: 17.1%

SMILES: COc1ccc(C2CC(c3cc(OC)c(OC)c(OC)c3)=NN2)cc1 (stereo not given)
- growth [1]: -35.1% (active)
- growth [2]: -8.7% (active)
- growth [3]: 100%
- growth [4]: 97.9%
- growth [5]: 84.9%
- growth [6]: 81.5%
- growth [7]: 62.6%
- growth [8]: 35.1%
- growth [9]: 104%
- growth [10]: 68.3%

SMILES: N#CC1=C(N)Oc2cc(N)ccc2C1c1cccnc1 (stereo not given)
- growth [1]: 70.6%
- growth [2]: 106%
- growth [3]: 106%
- growth [4]: 103%
- growth [5]: 80.3%
- growth [6]: 93.7%
- growth [7]: 101%
- growth [8]: 96.6%
- growth [9]: 82.4%
- growth [10]: 96.2%

SMILES: CCOC(=O)c1cc(C(=O)c2cc(OC)c(OC)c(OC)c2)n2ccc(-c3cc[n+](CC(=O)c4cc(OC)c(OC)c(OC)c4)cc3)cc12
- growth [1]: -16.4% (active)
- growth [2]: -22.2% (active)
- growth [3]: 7.09% (active)
- growth [4]: 92.5%
- growth [5]: -33.2% (active)
- growth [6]: 99.3%
- growth [7]: 83.2%
- growth [8]: 82%
- growth [9]: 69.4%
- growth [10]: 94.4%

SMILES: CCOC(=O)c1cc(C(=O)c2cc(OC)cc(OC)c2)n2ncc3ccccc3c12
- growth [1]: 4.68% (active)
- growth [2]: 33%
- growth [3]: 34.4%
- growth [4]: 55.2%
- growth [5]: -18% (active)
- growth [6]: 37.6%
- growth [7]: 43.5%
- growth [8]: -13.5% (active)
- growth [9]: 17.8%
- growth [10]: 19.1%

SMILES: CCN(CC)CCOc1cccc2c1C(=O)c1ccccc1C2=O
- growth [1]: 88.4%
- growth [2]: 86%
- growth [3]: 85.7%
- growth [4]: 102%
- growth [5]: 86.7%
- growth [6]: 82.2%
- growth [7]: 102%
- growth [8]: 102%
- growth [9]: 90%
- growth [10]: 92.5%

SMILES: COc1ccc(CCN2CCC(Nc3nc4ccccc4n3Cc3ccc(F)cc3)CC2)cc1
- growth [1]: -54.6% (active)
- growth [2]: -20.2% (active)
- growth [3]: -40.4% (active)
- growth [4]: 34.5%
- growth [5]: 22.4%
- growth [6]: 44%
- growth [7]: 41.2%
- growth [8]: 28.3%
- growth [9]: -40.2% (active)
- growth [10]: 37.7%

SMILES: COc1cc(C)ccc1Oc1nc(Nc2ccc(N3CCOCC3)cc2)ncc1NC(=O)Nc1cc(C(F)(F)F)cc(C(F)(F)F)c1
- growth [1]: 28.3%
- growth [2]: 61.9%
- growth [3]: 44.3%
- growth [4]: 106%
- growth [5]: 66.3%
- growth [6]: 101%
- growth [7]: 64%
- growth [8]: 51.9%
- growth [9]: 43.6%
- growth [10]: 46.6%

SMILES: Oc1cccc(-c2nc3sccn3c2-c2ccncn2)c1
- growth [1]: 60.1%
- growth [2]: 118%
- growth [3]: 102%
- growth [4]: 119%
- growth [5]: 114%
- growth [6]: 88.4%
- growth [7]: 91.2%
- growth [8]: 114%
- growth [9]: 81.7%
- growth [10]: 94%

SMILES: CC(C)C[C@H](NC(=O)Cn1cccc(CNC(=O)c2ccccc2)c1=O)B(O)O
- growth [1]: 16.4%
- growth [2]: 0.606% (active)
- growth [3]: 54.4%
- growth [4]: 38.8%
- growth [5]: 36.7%
- growth [6]: 58.5%
- growth [7]: 51.5%
- growth [8]: -43.2% (active)
- growth [9]: 16.6%
- growth [10]: 103%

SMILES: O=C1CSC(=S)N1/N=C/c1ccc(Cl)s1
- growth [1]: 98.2%
- growth [2]: 97.4%
- growth [3]: 106%
- growth [4]: 97.6%
- growth [5]: 119%
- growth [6]: 92.6%
- growth [7]: 100%
- growth [8]: 104%
- growth [9]: 112%
- growth [10]: 97.5%

SMILES: O=C(CCCSc1nc(-c2ccccc2)cc(-c2ccc(Cl)cc2)n1)NO
- growth [1]: 26.3%
- growth [2]: -6.47% (active)
- growth [3]: 14.2%
- growth [4]: 9.63% (active)
- growth [5]: 22.3%
- growth [6]: 11.7%
- growth [7]: 22.3%
- growth [8]: 7.27% (active)
- growth [9]: 50.9%
- growth [10]: -22% (active)

SMILES: CCN(CC)CC(=O)N(CC)c1ccc(C)c(Cl)c1
- growth [1]: 82.3%
- growth [2]: 97.2%
- growth [3]: 94.4%
- growth [4]: 104%
- growth [5]: 107%
- growth [6]: 93.1%
- growth [7]: 101%
- growth [8]: 102%
- growth [9]: 100%
- growth [10]: 102%

SMILES: O=C(N/N=C/c1c(Cl)cccc1Cl)c1ccccc1Nc1cccc(C(F)(F)F)c1
- growth [1]: 70.8%
- growth [2]: 82.5%
- growth [3]: 103%
- growth [4]: 105%
- growth [5]: 99.1%
- growth [6]: 107%
- growth [7]: 74.9%
- growth [8]: 104%
- growth [9]: 85%
- growth [10]: 100%

— PubChem BioAssay (NCI)
